# In the library only some 9.4% were active in any assay of this set; here they are far more common.
# Rab9 prom act: activates the Rab9 promoter; Huh7 Rab9 promoter-luciferase reporter, luminescence, 24 h; Potency, µM (top dose mostly 9.22 µM), without a hit: at the top dose activation, negative = inhibition, hits mostly activators; 320,000 compounds, 2.8% hits; also: % of control where 0% means no effect; nearly all actives have a fitted effect of over 60% in size
#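 Cell-based reporter: Huh7 stable for Rab9 promoter-driven luciferase, plated in reduced-serum medium with 10% FBS at 1500 cells/well, compound-treated 24 h at 37 °C, luminescence read after 10 min reagent.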
# SMN2 splice enh: increases expression of the SMN2 splice variant | HEK293 SMN2-luciferase splicing reporter, luminescence, 30-36 h | Potency, µM (top dose mostly 46.1 µM), inactives show top-dose activity change, positive = activation, usual class: activators | 210,000 compounds, 2.8% hits | AID 1458; also: % of control where 0% means no effect; nearly all actives have a fitted effect of over 55% in size
#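 qHTS luciferase splicing reporter: luminescence rises when SMN2 exon 7 is included in transfected HEK293 cells. Compound exposure lasted 30-36 h at 37C, with 4.5 mM final sodium butyrate as control, followed by a ONE-Glo read.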
# NPC1 promoter act: NPC1 promoter activation; AID 485313; 320,000 compounds, 2.4% hits; Potency, µM (doses to about 9.22 µM), for the others: at the highest dose activation, most hits filed as activators; Huh7 NPC1 promoter luciferase reporter, 24 h; also: % of control where 0% means no effect; nearly all actives have a fitted effect of over 60% in size
#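 Luciferase expression driven by the NPC1 promoter was measured in stably transfected Huh7 cells after a 24 h compound incubation, using a luciferase reagent and a luminescence read.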
# FLuc modulator: firefly luciferase modulation, counter-screen for miR-21 project | purified FLuc, Km substrates, luminescence inhibition | Potency, µM (series often up to 57.5 µM), for the others: top-dose activity change, negative = inhibition, hits mostly inhibitors | 360,000 compounds, 6.9% hits | AID 588342;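 also: plate controls were vehicle for no effect and reference inhibitor for full effect; nearly all actives have a fitted effect of over 55% in size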
# Target sequence (P08659 whole entry, looked up): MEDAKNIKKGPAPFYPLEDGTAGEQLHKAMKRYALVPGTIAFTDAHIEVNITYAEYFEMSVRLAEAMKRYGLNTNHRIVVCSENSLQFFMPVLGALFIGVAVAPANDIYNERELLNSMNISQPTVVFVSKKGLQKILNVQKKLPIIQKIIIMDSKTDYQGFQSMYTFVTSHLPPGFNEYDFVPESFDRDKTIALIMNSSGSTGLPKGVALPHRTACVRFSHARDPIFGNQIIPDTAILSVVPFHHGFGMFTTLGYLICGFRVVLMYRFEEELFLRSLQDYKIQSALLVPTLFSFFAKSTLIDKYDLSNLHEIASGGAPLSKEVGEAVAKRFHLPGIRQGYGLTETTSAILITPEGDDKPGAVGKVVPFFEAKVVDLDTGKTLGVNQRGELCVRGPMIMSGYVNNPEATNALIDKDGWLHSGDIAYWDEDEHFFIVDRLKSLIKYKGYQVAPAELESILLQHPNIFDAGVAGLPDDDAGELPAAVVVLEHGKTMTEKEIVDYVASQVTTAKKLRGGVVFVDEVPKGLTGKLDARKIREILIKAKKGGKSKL
#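 Purified P. pyralis luciferase, 10 nM final, with Km-level 10 uM D-luciferin and 10 uM ATP in 50 mM Tris acetate pH 7.5, 10 mM Mg acetate, 0.01% Tween-20, 0.05% BSA; 6-point qHTS titration about 60 µM downward; luminescence read.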
# ELG1 DNA repair: blocks ELG1-dependent DNA repair in HEK293T cells; HEK293T ELG1-luciferase reporter, luminescence, 16 h; DNA damage induced by 5-fluorouridine; Potency, µM (titrated, usually from 46.1 µM), without a hit: at the highest dose activity change, negative = inhibition, most hits filed as inhibitors; 330,000 compounds, 2.3% hits; AID 504467; also: % is scaled to controls: 0 for no effect and ±100 for the full control effect; nearly all actives have a fitted effect of over 55% in size
#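 Overnight (16 hr) co-exposure of 2,000 cells/well to 5-fluorouridine and compound at 37 °C preceded detection. Luciferase was quantified via ONE-Glo luminescence; loss of signal denotes inhibition.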
# ELG1 genotoxic: genotoxicity induction in ELG1-luciferase HEK293T cells. Potency, µM (titrated, usually from 46 µM), for the others: at the highest dose activity change, positive = activation, actives largely listed as activators. 330,000 compounds, 1.3% hits. HEK293T ELG1-luciferase reporter, luminescence, 16 h; also: % of control where 0% means no effect; nearly all actives have a fitted effect of over 60% in size
#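 HEK293T cells expressing luciferase-tagged ELG1 were treated with compound or DMSO for 16 hr at 37°C. Luciferase activity was then read after 30 min with ONE-Glo at room temperature; rising signal flags genetic stress.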
# An asterisk follows results filed as active; u = inconclusive; x = no result shown; [ ] = dose if it differs, or a comment. Calls follow the shape of the dose curve; as a rule, active = well fitted curve in the direction sought with a large enough effect; inconclusive = small, poorly fitted or top-dose-only effect, or another doubt; inactive = no such curve, though single readings can be large; an effect the other way counts as inactive or inconclusive. Potency is read from the fitted curve at half-maximal effect.
SMILES,Rab9 prom act,SMN2 splice enh,NPC1 promoter act,FLuc modulator,ELG1 DNA repair,ELG1 genotoxic
COc1cccc(/C=C2\NC(=O)NC2=O)c1O,26.3%,x,29.2%,7.57µM*,u,u
O=C(Nc1ccccc1C(=O)O)c1cccc(NC(=O)c2ccccc2Cl)c1,9.6%,x,3.6%,19µM*,14.4%,-2.0%
CC(C)(CC(=O)OCC(=O)Nc1ccccc1F)CC1=NS(=O)(=O)c2ccccc2N1,-13.7%,x,1.5%,0.6%,9.2µM*,-8.4%
CCc1ccc(OCC(=O)Nc2ccc(Cl)c(-c3nc4ncccc4o3)c2)cc1,x,-3.5%,x,-2.3%,x,x
COc1cccc(Nc2cc(-c3ccccc3)nc(C)n2)c1,x,x,x,26.9µM*,x,x
COc1cccc(NC(=O)Cn2c(=O)n(Cc3ccc(C(=O)NCc4ccc5c(c4)OCO5)cc3)c(=O)c3ccccc32)c1,x,-4.9%,x,-0.4%,x,x
COc1ccc(-n2c(=O)c(-c3cccs3)nc3cnc(N4CCNCC4)nc32)cc1,x,-117.3%,x,x,x,x
O=C1/C(=C\c2ccccc2)CCc2c1[nH]c1ccccc21,u,11.2µM*,u,2.69µM*,u,1.46µM*
C[N+](C)(C)CC(=O)N1CCN(c2ccc3ccccc3n2)CC1,-0.6%,x,0.1%,1.5%,0.4%,-0.5%
CC(C)(C)c1ccc(-c2csc(NNC3=NCCCCC3)n2)cc1,-0.8%,-14.8%,2.1%,15.1µM*,-1.7%,u
O=C(Cc1ccc(Cl)cc1)Nc1ccc(N2CCN(C(=O)c3ccco3)CC2)c(Cl)c1,1.9%,-50.1%,-5.4%,-4.8%,13µM*,-8.2%
COc1ccc(-c2nc3sc(CCNC(=O)Cc4ccc(Cl)cc4)c(C)n3n2)cc1,x,x,x,-18.0%,x,x
O=c1oc2ccccc2cc1-c1cn2cc(Cc3cc(Cl)ccc3Cl)sc2n1,x,-2.3%,x,0.2%,x,x
CC(C)CSc1nnc2c(n1)[nH]c1ccccc12,0.708µM*,2.24µM*,3.55µM*,0.675µM*,u,0.651µM*
O=C(CSc1nnc(-c2ccc(O)cc2)o1)Nc1cccc(O)c1,-0.8%,x,12.8%,u,u,u
COc1ccc(NC(=O)C2CCCN(c3ncnc4c3nc3n4CCCCC3)C2)c(OC)c1 (centres undefined),x,x,x,-1.5%,x,x
O=C(Nc1nnc(-c2ccc(F)cc2)s1)c1ccco1,3.16µM*,x,2.82µM*,2.69µM*,u,u
O=C(COc1ccc(F)cc1)Nc1nnc(C2CCCCC2)s1,15.1%,x,2.0%,-0.4%,u,6.7%
Nc1ccc2nc(-c3cc(Cl)c(N)c(Cl)c3)[nH]c2c1,3.16µM*,15.8µM*,u,6.01µM*,u,u
Nc1nc(CSc2nnnn2-c2ccccc2)nc(N2CCCc3ccccc32)n1,-1.3%,-18.3%,-0.8%,-5.6%,16.4µM*,-6.3%
Cc1ccccc1NC(=O)C1CCN(S(=O)(=O)c2c(C)noc2/C=C/c2ccco2)CC1,x,3.3%,x,-2.0%,x,x
C=C1C=C(C(F)F)n2ncc(C(=O)NCCc3ccc(OC)c(OC)c3)c2N1,x,x,x,3.7%,x,x
CN(C)S(=O)(=O)c1ccc(C(=O)NCCS(=O)(=O)N2CCN(c3ccc(F)cc3)CC2)cc1,-11.2%,x,-3.8%,1.6%,9.2%,5.2%
COc1ccc(-n2nc(C(=O)NCC(=O)N3CCN(c4ccccn4)CC3)c3ccccc3c2=O)cc1OC,18.5%,-1.0%,-4.3%,4.78µM*,-28.7%,-4.2%
O=C(O)CCc1ccc(-c2ccccc2)[nH]1,x,-10.9%[9.22 µM],x,x,x,x
Cc1ccc(NC(=O)Nc2cccc(F)c2)nc1,u,x,u,6.75µM*,u,u
CCCC1=Nc2cc(C(=O)NC3CCCCC3)ccc2Sc2ccc(C)cc21,x,x,x,-11.2%,x,x
CCCC1CC(C)(c2csc(Nc3ccc(OCC)cc3)n2)OC1=O (centres undefined),-1.6%,-92.0%,0.1%,19µM*,-7.4%,7.8%
CCCN1C=CC(=C2C(=O)c3ccccc3C2=O)C=C1,0.0003µM*,-79.0%,3.16e-05µM*,0.0675µM*,u,-7.1%

# Screening results deposited in PubChem by National Center for Advancing Translational Sciences (NCATS).
